# Experimental data published in PubChem BioAssay (NCI).
# This is part of a sample that, as a whole, favours compounds with a hit. Of some 83,000 tested, about 20% had one in any assay.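 For each line, cells grew in 96-well plates with the test compound present at a single concentration for 48 hours.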 Unmarked numbers belong to inactive results. Active and inactive are the calls of the source. The calls were made as follows: active = growth percent below 10; inactive = the rest.
# Columns and labels:
# Assay in all cases: NCI-60 one-dose screen, 48 h (100 = growth as untreated, 0 = no growth, -100 = all killed)
# Conditions in all cases: 10 µM
# [1] = system: K-562 leukemia
# [2] = system: MDA-MB-231 breast
# [3] = system: RXF 393 renal
# [4] = system: SF-268 CNS
# [5] = system: SF-295 CNS
# [6] = system: SF-539 CNS
# [7] = system: UACC-257 melanoma
# [8] = system: M14 melanoma
# [9] = system: HCT-15 colon
# [10] = system: HT29 colon
# [11] = system: SNB-75 CNS
# [12] = system: SNB-19 CNS
# [13] = system: U251 CNS
# [14] = system: PC-3 prostate
# [15] = system: SK-MEL-5 melanoma
# [16] = system: UACC-62 melanoma
# [17] = system: LOX IMVI melanoma
# [18] = system: SK-MEL-28 melanoma
# [19] = system: SK-MEL-2 melanoma
# [20] = system: MALME-3M melanoma
SMILES,growth [1],growth [2],growth [3],growth [4] [%],growth [5],growth [6],growth [7],growth [8],growth [9],growth [10],growth [11],growth [12] [%],growth [13],growth [14] [%],growth [15],growth [16] [%],growth [17] [%],growth [18] [%],growth [19],growth [20] [%]
N=c1c2c(-c3ccccc3)c(-c3ccccc3)n(Cc3ccccc3)c2ncn1CCCO,-0.624% (active),39%,12.7%,41.4,88.3%,54.1%,-24.9% (active),43.4%,28.1%,0.266% (active),39.7%,48.3,24.5%,33.8,-4.56% (active),44.2,13,49.8,47%,–
Cc1cc(C)c(CCc2cc(C)c(C)cc2C)cc1C,94.8%,104%,117%,103,108%,105%,101%,111%,117%,100%,98.3%,105,93.9%,106,103%,101,91.7,108,109%,–
COc1ccc2c(c1)N(CCO)C1=C(C(=O)OC1)C2c1ccc(OC)c(OC)c1 (stereo not given),19.8%,68%,28.2%,54.3,7.46% (active),13%,53.7%,36.1%,39.6%,9.84% (active),16.2%,53.2,34.5%,38,16.9%,27.3,38.2,61.6,–,–
COc1ccc2c(c1)sc1nc(-c3ccccc3)c(-c3ccsc3)n12,13.8%,52.3%,-13.3% (active),54.3,-20% (active),2.07% (active),39.7%,15.6%,30.5%,-5.75% (active),6.18% (active),40.8,26.9%,16.6,9.67% (active),36.3,40.3,60.7,5.47% (active),–
Cc1ccc(-c2nc(/C=C3/C(=O)N(C)c4ccc(F)cc43)c3ccccn23)cc1,107%,76.5%,97.9%,92.1,71.3%,94.6%,106%,99.5%,93%,112%,87.4%,101,80.8%,113,95.6%,97.8,95.9,108,115%,–
O=C1OCC2=C1C(c1cccc(Cl)c1)c1cc3c(cc1N2CCO)CCC3 (stereo not given),16.7%,-19.3% (active),34.3%,13.9,-18.8% (active),-5.32% (active),46%,8.51% (active),9.71% (active),-9.18% (active),40.5%,29.8,3.51% (active),20.4,-8.14% (active),26.6,12.6,59.2,–,–
COc1ccc2c(c1)N(CCO)C1=C(C(=O)OC1)C2c1ccccc1 (stereo not given),16.3%,63.4%,2.16% (active),51.2,-11.6% (active),2.74% (active),55%,7.89% (active),22.4%,1.72% (active),14.6%,41.1,20.9%,27.1,9.35% (active),20.1,43.3,53.7,–,–
Cc1occc1-c1nnc(SCC(=O)c2ccc(NC(=O)CC(C)C)cc2)o1,86.1%,105%,–,132,104%,101%,–,112%,121%,113%,111%,–,–,100,94.9%,104,105,123,90.8%,89.8
CCN(CC)CCC(=O)Nc1cccc2c1C(=O)c1c(c(O)c3ccccc3c1O)C2=O,23.3%,–,58.4%,56.9,25.7%,38%,85.6%,70.8%,51.9%,57.5%,38%,77.3,64.6%,45.4,47.6%,79.6,40.6,34,112%,61.6
